About 83,000 compounds went through this panel and 20% of them were active in at least one assay; those are over-represented in the sample as a whole.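 Single-dose data. Exposure time 48 hours. Values below 10 considered active.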 Values without a mark were called inactive. Active and inactive are the calls of the source.

What all share (experiment): NCI-60 one-dose screen, 48 h (100 = growth as untreated, 0 = no growth, -100 = all killed)
The test system of one test is SR leukemia. The conditions noted are these: 10 µM unless noted.
The next test deals with RPMI-8226 leukemia. The conditions noted are these: 10 µM unless noted.
In another test the test system is OVCAR-8 ovarian. Particulars: 10 µM unless noted.
The subject of a further test is OVCAR-5 ovarian. Particulars: 10 µM unless noted.
A further test concerns OVCAR-4 ovarian. The conditions noted are these: 10 µM unless noted.
A further test has as its system SK-OV-3 ovarian. The conditions noted are these: 10 µM unless noted.
Another test relates to IGROV1 ovarian. Particulars: 10 µM unless noted.
A further test concerns OVCAR-3 ovarian. The conditions noted are these: 10 µM unless noted.
Another test concerns HS 578T breast. Particulars: 10 µM.
The subject of the next test is NCI/ADR-RES ovarian. Particulars: 10 µM unless noted.
The subject of the next test is BT-549 breast. Particulars: 10 µM unless noted.
In another test the test system is MDA-MB-435 melanoma. Particulars: 10 µM unless noted.
The test system of the next test is SW-620 colon. The conditions noted are these: 10 µM unless noted.
For a further test, the system named is HCT-116 colon. The conditions noted are these: 10 µM unless noted.
In another test the test system is HCC-2998 colon. Particulars: 10 µM unless noted.
The next test relates to KM12 colon. The conditions noted are these: 10 µM unless noted.
In another test the test system is T-47D breast. The conditions noted are these: 10 µM unless noted.
A further test deals with MCF7 breast. Particulars: 10 µM unless noted.

As to `C#CC[C@@H]1C[C@]2(C)[C@H]3CC[C@@H]4[C@H]5C(C(=C)C)CC[C@]5(C(=O)NCCCCN)CC[C@@]4(C)[C@]3(C)CC[C@H]2C(C)(C)[C@H]1OC(C)=O` (stereo partly drawn), the growth was -7.19% (active) in the test with SR leukemia; -39.1% (active) with RPMI-8226 leukemia; -47.5% (active) in the test with OVCAR-8 ovarian; -87.3% (active) with OVCAR-5 ovarian; -61.8% (active) in the test on OVCAR-4 ovarian; 111% in the test with SK-OV-3 ovarian. For the same compound, the growth is -59% (active) in the test on IGROV1 ovarian; -87.3% (active) in the test on OVCAR-3 ovarian; -26.2% (active) with HS 578T breast; -53.4% (active) in the test with NCI/ADR-RES ovarian; 41.2% in the test on BT-549 breast; -92.2% (active) with MDA-MB-435 melanoma. The growth in the test with SW-620 colon is -66.8% (active); in the test on HCT-116 colon, -85.7% (active); in the test with HCC-2998 colon, -11.1% (active); in the test with KM12 colon, -66.8% (active).

`O=C(NCC(c1ccsc1)N1CCCCCC1)c1ccc(C(F)(F)F)cc1` (stereo not drawn): the growth was 85.8% in the test on SR leukemia; 88.8% in the test on RPMI-8226 leukemia; 102% in the test with OVCAR-8 ovarian; 106% in the test on OVCAR-5 ovarian; 94.6% in the test with OVCAR-4 ovarian; 109% in the test with SK-OV-3 ovarian. Besides, the growth in the test with IGROV1 ovarian was 96.8%; with OVCAR-3 ovarian, 103%; in the test on HS 578T breast, 102%; in the test on T-47D breast, 91.7%; with BT-549 breast, 99.8%; with MDA-MB-435 melanoma, 91.8%. For the same compound, the growth is 96.6% in the test with SW-620 colon; 94.5% in the test on MCF7 breast; 88.9% in the test with HCT-116 colon; 102% in the test with HCC-2998 colon; 76.8% in the test on KM12 colon.

Turning to `COc1cccc(NC(=O)[C@H](C(C)C)n2c(=O)[nH]c3ccccc3c2=O)c1`, the growth with SR leukemia was 95.8%; in the test on RPMI-8226 leukemia, 98.6%; in the test with OVCAR-8 ovarian, 96.9%; in the test on OVCAR-5 ovarian, 108%; in the test with OVCAR-4 ovarian it was 105%; in the test with SK-OV-3 ovarian it was 101%. The growth with IGROV1 ovarian is 113%; in the test on OVCAR-3 ovarian, 109%; in the test on HS 578T breast, 110%; with T-47D breast, 91.1%; with BT-549 breast, 102%; in the test with MDA-MB-435 melanoma, 108%. The growth with SW-620 colon is 103%; in the test with MCF7 breast it was 98.2%; with HCT-116 colon, 113%; in the test with HCC-2998 colon, 96.3%; in the test with KM12 colon, 104%.

Regarding `Cc1nc2ccc(Nc3nc(Cl)nc(N4CCOCC4)n3)cc2n1Cc1ccccc1`, the growth with SR leukemia was 18.5%; in the test with RPMI-8226 leukemia, 74.4%; with OVCAR-8 ovarian it was 44%; with OVCAR-5 ovarian it was 104%; in the test with OVCAR-4 ovarian, 126%; in the test with SK-OV-3 ovarian, 93.7%. Also, the growth was -1.16% (active) in the test with IGROV1 ovarian; 98.4% in the test with OVCAR-3 ovarian; 81.4% in the test with HS 578T breast; 40.6% with T-47D breast; 83.7% in the test on BT-549 breast; 110% in the test on MDA-MB-435 melanoma. The growth is 70.4% in the test with SW-620 colon; 64.7% with MCF7 breast; 81.2% with HCT-116 colon; 0.667% (active) in the test with HCC-2998 colon; 95.8% in the test on KM12 colon.

On to `CC(=O)Nc1ccc(Cl)cc1Cl`, for which the growth in the test on SR leukemia was 44.3%; with RPMI-8226 leukemia it was 121%; in the test on OVCAR-8 ovarian, 97.6%; in the test with OVCAR-5 ovarian it was 102%; in the test with OVCAR-4 ovarian, 105%; with SK-OV-3 ovarian, 108%. The growth in the test with IGROV1 ovarian is 60.8%; in the test with OVCAR-3 ovarian, 118%; with HS 578T breast, 178%; with NCI/ADR-RES ovarian, 115%; in the test with BT-549 breast, 120%; with MDA-MB-435 melanoma it was 96%. Moreover, the growth in the test on MCF7 breast is 100%; in the test on HCT-116 colon, 105%; in the test on HCC-2998 colon, 106%; with KM12 colon, 112%.

Take `C#CC[C@@H]1C[C@]2(C)[C@H]3CC=C4[C@H]5[C@@H](C)[C@H](C)CC[C@]5(C(=O)NCCCCN)CC[C@@]4(C)[C@]3(C)CC[C@H]2C(C)(C)[C@H]1OC(C)=O`: the growth with SR leukemia was -19.2% (active); in the test on RPMI-8226 leukemia, 5.75% (active); with OVCAR-8 ovarian, 63.7%; with OVCAR-5 ovarian it was 108%; in the test on OVCAR-4 ovarian, 68.3%; in the test with SK-OV-3 ovarian it was 109%. Moreover, the growth in the test with IGROV1 ovarian is 74.8%; in the test on OVCAR-3 ovarian, 55.6%; in the test on HS 578T breast, 102%; with NCI/ADR-RES ovarian, 86.1%; in the test on BT-549 breast, 93.8%; with MDA-MB-435 melanoma it was 40%. Also, the growth with MCF7 breast was 12.2%; with HCT-116 colon it was -56.4% (active); with HCC-2998 colon, 30%; in the test on KM12 colon, 38.3%.

Turning to `CNCCCNc1ccnc2cc(Cl)ccc12`, the growth in the test with SR leukemia is 3.67% (active); with RPMI-8226 leukemia, -12.3% (active); in the test on OVCAR-8 ovarian it was 1.62% (active); in the test with OVCAR-5 ovarian it was 13.1%; in the test with OVCAR-4 ovarian, -21.3% (active); in the test on SK-OV-3 ovarian it was 5.19% (active). Moreover, the growth in the test with IGROV1 ovarian was -21.7% (active); in the test with OVCAR-3 ovarian, -31.2% (active); in the test with HS 578T breast it was -3.8% (active); in the test on T-47D breast it was -5.41% (active); in the test with BT-549 breast, -10.3% (active); in the test with MDA-MB-435 melanoma, -98% (active). Moreover, the growth was -23.3% (active) in the test on SW-620 colon; 2.35% (active) in the test on MCF7 breast; 3.6% (active) in the test on HCT-116 colon; -78.6% (active) in the test with HCC-2998 colon; 0.517% (active) with KM12 colon.

As for `Cc1cc(Cl)c2ccc(N(C)C)cc2n1`, the growth is 87.3% with SR leukemia; 97% with RPMI-8226 leukemia; 102% with OVCAR-8 ovarian; 105% with OVCAR-5 ovarian; 105% with OVCAR-4 ovarian; 97.4% in the test on SK-OV-3 ovarian. The growth in the test with IGROV1 ovarian is 106%; in the test on OVCAR-3 ovarian, 104%; in the test on HS 578T breast it was 96.9%; with T-47D breast it was 90.7%; in the test with BT-549 breast it was 111%; in the test on MDA-MB-435 melanoma it was 102%. Moreover, the growth with SW-620 colon is 99.5%; with MCF7 breast, 92.1%; in the test with HCT-116 colon it was 105%; in the test on HCC-2998 colon, 101%; in the test with KM12 colon it was 104%.

These data come from PubChem BioAssay (NCI).
